# ± gives the standard deviation of the averaged measurements.
# Legend:
# DLD1 [1] = test: cell viability (CellTiter-Glo) relative to plate median (fraction of plate median); higher = more viable cells; details: 5 µM; treatment time 24 h; reporter: 7TFP
# Summary of the method: (§1)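 Stable lentiviral TCF/Wnt firefly luciferase reporters (7TFP or TCF4/Wnt) were present in the colorectal cancer cell lines used. These cells received library compounds at a final 5 µM for 24 h, and parallel plates were read for firefly luciferase or CellTiterGlo luminescence. Each well was normalised to the plate median, and the value reported is the mean of two independent replicates.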
# HCT116 = test: as above; details: 5 µM; treatment time 24 h; reporter: TCF4/Wnt
# Summary of the method: as §1
# SW480 [2] = test: as above; details: 5 µM; treatment time 24 h; reporter: 7TFP
# Summary of the method: as §1
# DLD1 [3] = test: TCF/Wnt firefly luciferase reporter signal relative to plate median (fraction of plate median); higher = higher Wnt reporter signal; details: 5 µM; treatment time 24 h; reporter: 7TFP
# Summary of the method: as §1
# SW480 [4] = test: as above; details: 5 µM; treatment time 24 h; reporter: 7TFP
# Summary of the method: as §1
smiles,measurement,setting,value
CCC(=O)OC1[C@@H]2CC3=C4CC(=O)O[C@@H](c5ccoc5)[C@]4(C)CCC3[C@@](C)(C2=O)[C@@H](CC(=O)OC)C1(C)C (stereo not given in full),cell viability,DLD1 [1],0.932 ± 0.087
same,cell viability,HCT116,1.03 ± 0.046
same,cell viability,SW480 [2],1 ± 0.027
same,TCF/Wnt firefly luciferase reporter signal,DLD1 [3],0.969 ± 0.012
same,TCF/Wnt firefly luciferase reporter signal,SW480 [4],0.979 ± 0.19
Cc1cc2cc3c(C)cc(=O)oc3c(C)c2o1,cell viability,DLD1 [1],1.07 ± 0.021
same,cell viability,HCT116,0.954 ± 0.034
same,cell viability,SW480 [2],1 ± 0.022
same,TCF/Wnt firefly luciferase reporter signal,DLD1 [3],1.14 ± 0.11
same,TCF/Wnt firefly luciferase reporter signal,SW480 [4],0.895 ± 0.037
CNCCCC12CCC(c3ccccc31)c1ccccc12,cell viability,DLD1 [1],1.07 ± 0.085
same,cell viability,HCT116,1.085 ± 0.0071
same,cell viability,SW480 [2],1.07 ± 0.071
same,TCF/Wnt firefly luciferase reporter signal,DLD1 [3],1.04 ± 0.035
same,TCF/Wnt firefly luciferase reporter signal,SW480 [4],1.1 ± 0.042
O=C(O)CCCC[C@@H]1CCSS1 (racemic),cell viability,DLD1 [1],1.06 ± 0.071
same,cell viability,HCT116,1.01
same,cell viability,SW480 [2],0.986 ± 0.035
same,TCF/Wnt firefly luciferase reporter signal,DLD1 [3],0.856 ± 0.032
same,TCF/Wnt firefly luciferase reporter signal,SW480 [4],0.96 ± 0.023
CC(=O)O[C@H]1CC[C@]2(C)[C@H]3CC=C4[C@@H]5CC(C)(C)CC[C@]5(C)CC[C@@]4(C)[C@]3(C)CC[C@H]2C1(C)C [beta-AMYRIN ACETATE],cell viability,DLD1 [1],0.982 ± 0.054
same,cell viability,HCT116,0.965 ± 0.025
same,cell viability,SW480 [2],1.03 ± 0.021
same,TCF/Wnt firefly luciferase reporter signal,DLD1 [3],1.145 ± 0.0071
same,TCF/Wnt firefly luciferase reporter signal,SW480 [4],1.07 ± 0.014
CCCNCC(O)COc1ccccc1C(=O)CCc1ccccc1 (stereo not given),cell viability,DLD1 [1],0.96 ± 0.085
same,cell viability,HCT116,1.07 ± 0.22
same,cell viability,SW480 [2],0.927 ± 0.033
same,TCF/Wnt firefly luciferase reporter signal,DLD1 [3],1.06 ± 0.091
same,TCF/Wnt firefly luciferase reporter signal,SW480 [4],0.883 ± 0.12
CC1=C(/C=C/C(C)=C/C=C/C(C)=C/C=C/C=C(C)/C=C/C=C(C)/C=C/C2=C(C)C(=O)CCC2(C)C)C(C)(C)CCC1=O [CANTHAXANTHIN (euglenanone)],cell viability,DLD1 [1],1 ± 0.021
same,cell viability,HCT116,0.899 ± 0.067
same,cell viability,SW480 [2],1.06
same,TCF/Wnt firefly luciferase reporter signal,DLD1 [3],1.115 ± 0.0071
same,TCF/Wnt firefly luciferase reporter signal,SW480 [4],1.17 ± 0.014
CCCCC(=O)Oc1ccccc1C(=O)O,cell viability,DLD1 [1],0.984 ± 0.013
same,cell viability,HCT116,0.98 ± 0.042
same,cell viability,SW480 [2],0.988 ± 0.018
same,TCF/Wnt firefly luciferase reporter signal,DLD1 [3],1 ± 0.052
same,TCF/Wnt firefly luciferase reporter signal,SW480 [4],1 ± 0.2
COc1ccc2cc3[n+](cc2c1OC)CCc1cc2c(cc1-3)OCO2,cell viability,DLD1 [1],1.04 ± 0.021
same,cell viability,HCT116,0.984 ± 0.011
same,cell viability,SW480 [2],1.02 ± 0.091
same,TCF/Wnt firefly luciferase reporter signal,DLD1 [3],1.1 ± 0.085
same,TCF/Wnt firefly luciferase reporter signal,SW480 [4],0.954 ± 0.053
Cc1ccc(-c2cc(C(F)(F)F)nn2-c2ccc(S(N)(=O)=O)cc2)cc1,cell viability,DLD1 [1],0.972 ± 0.097
same,cell viability,HCT116,1.02 ± 0.087
same,cell viability,SW480 [2],0.987 ± 0.047
same,TCF/Wnt firefly luciferase reporter signal,DLD1 [3],0.919 ± 0.013
same,TCF/Wnt firefly luciferase reporter signal,SW480 [4],0.947 ± 0.04
CC(=O)[C@@]1(O)CC[C@H]2[C@@H]3C[C@H](C)C4=CC(=O)C=C[C@]4(C)[C@@]3(F)[C@@H](O)C[C@@]21C,cell viability,DLD1 [1],1.07 ± 0.085
same,cell viability,HCT116,1.03
same,cell viability,SW480 [2],0.957 ± 0.044
same,TCF/Wnt firefly luciferase reporter signal,DLD1 [3],0.985 ± 0.079
same,TCF/Wnt firefly luciferase reporter signal,SW480 [4],0.99 ± 0.057
N#Cc1ccc2c(c1)N(CCCN1CCC(O)CC1)c1ccccc1S2,cell viability,DLD1 [1],0.991 ± 0.07
same,cell viability,HCT116,0.931 ± 0.053
same,cell viability,SW480 [2],1.01 ± 0.069
same,TCF/Wnt firefly luciferase reporter signal,DLD1 [3],0.981 ± 0.056
same,TCF/Wnt firefly luciferase reporter signal,SW480 [4],1.05 ± 0.071
NC(=O)CC[C@H](N)C(=O)O,cell viability,DLD1 [1],1.02 ± 0.014
same,cell viability,HCT116,0.923 ± 0.11
same,cell viability,SW480 [2],1.02 ± 0.069
same,TCF/Wnt firefly luciferase reporter signal,DLD1 [3],1.02 ± 0.14
same,TCF/Wnt firefly luciferase reporter signal,SW480 [4],1.07 ± 0.064
CCN(CC)CCOC(=O)C(c1ccccc1)C1CCCCC1 (stereo not given),cell viability,DLD1 [1],0.986 ± 0.0071
same,cell viability,HCT116,0.938 ± 0.13
same,cell viability,SW480 [2],0.978 ± 0.046
same,TCF/Wnt firefly luciferase reporter signal,DLD1 [3],0.996 ± 0.0057
same,TCF/Wnt firefly luciferase reporter signal,SW480 [4],1.05 ± 0.075
CN(C)CCCN1c2ccccc2CCc2ccccc21,cell viability,DLD1 [1],1.05 ± 0.1
same,cell viability,HCT116,0.989 ± 0.1
same,cell viability,SW480 [2],1.015 ± 0.0071
same,TCF/Wnt firefly luciferase reporter signal,DLD1 [3],0.881 ± 0.012
same,TCF/Wnt firefly luciferase reporter signal,SW480 [4],0.913 ± 0.024
Cc1cn[nH]c1,cell viability,DLD1 [1],0.959 ± 0.021
same,cell viability,HCT116,0.939 ± 0.018
same,cell viability,SW480 [2],1.01 ± 0.021
same,TCF/Wnt firefly luciferase reporter signal,DLD1 [3],0.768
same,TCF/Wnt firefly luciferase reporter signal,SW480 [4],0.892 ± 0.11
Cc1cc(NC(=O)C2=C(O)c3ccccc3S(=O)(=O)N2C)no1,cell viability,DLD1 [1],1.04 ± 0.064
same,cell viability,HCT116,0.88 ± 0.036
same,cell viability,SW480 [2],1.004 ± 0.0085
same,TCF/Wnt firefly luciferase reporter signal,DLD1 [3],0.945 ± 0.15
same,TCF/Wnt firefly luciferase reporter signal,SW480 [4],0.993 ± 0.18
